# Experimental data as given in PubChem BioAssay.
# Where “and” joins values, the source holds several entries; their conditions need not be identical. Equal entries are not always repeated. Records with an inconclusive call do not appear. Some compounds were tested as several samples or in several runs, with calls that do not always agree. Calls of active or inactive are those of the source.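 The calls were made as follows, unless noted: active = normalized viability below 100% at a tested concentration; inactive = the rest.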
# Columns and labels:
# [1] = P. berghei load reduction in hepatocytes – cell-based, HepG2, luciferase luminescence, HepG2 viability, primary screen (AID 624349; in the data active = parasite load remaining mostly below about 12%, no sharp cut-off; inactive = mostly above about 10%;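 also: 100% = mean of DMSO negative control wells on the same plate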); conditions: P. berghei liver stage in HepG2, luciferase luminescence, concentration not given here; parasite load remaining: stronger effect = lower value; viability: measured here: HepG2 viability without parasites
# [2] = system: Aerobactin synthetase IucA (Klebsiella pneumoniae); assay: inhibition of K. pneumoniae IucA enzyme – biochemical, Tocris library, absorbance (AID 1345561; call rule not given here;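 also: 100% = enzyme without compound and 0% = no enzyme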); conditions: purified IucA enzyme assay, absorbance (OD) read-out; stronger effect = lower value;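 tested at 8 µM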
# [3] = viability loss in pontine glioma line – cell-based, SU-DIPG-XIII, MIPE4.0, CellTiter-Glo, qHTS, dose response (AID 1347061; cut-off not given, nearly all actives have AC50 up to about 37 µM;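 also: cells exposed to compound for 48 hours before readout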); conditions: CellTiter-Glo ATP luminescence
# [4] = viability loss in pontine glioma line – cell-based, JHH-DIPG-1, MIPE4.0, CellTiter-Glo, qHTS, dose response (AID 1347062; cut-off not given, nearly all actives have AC50 up to about 27 µM); conditions: JHH-DIPG-1 viability, CellTiter-Glo ATP luminescence
# [5] = viability loss in pontine glioma line – cell-based, SU-DIPG-IV, MIPE4.0, CellTiter-Glo, qHTS, dose response (AID 1347063; cut-off not given, nearly all actives have AC50 up to about 30 µM;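 also: compound exposure lasted 48 hours before the viability readout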); conditions: CellTiter-Glo ATP luminescence
# [6] = viability loss in pontine glioma line – cell-based, SU-DIPG-XIII, MIPE5.0, CellTiter-Glo, qHTS, dose response (AID 1347064; cut-off not given, nearly all actives have AC50 up to about 23 µM); conditions: CellTiter-Glo ATP luminescence
# [7] = growth inhibition of DIPG cells – cell-based, MIPE4.0 library, CellTiter-Glo luminescence, qHTS (AID 1347066; cut-off not given, nearly all actives have AC50 up to about 30 µM;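 also: cells exposed to compound for 48 hours before readout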); conditions: SU-DIPG-VI viability, CellTiter-Glo ATP luminescence
# [8] = JHH-DIPG-1 glioma cell viability, MIPE5.0 library, CellTiter-Glo luminescence, qHTS (AID 1347067; cut-off not given, nearly all actives have AC50 up to about 26 µM;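 also: cells exposed to compound for 48 hours before readout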); conditions: JHH-DIPG-1 glioma viability, CellTiter-Glo ATP luminescence
# [9] = growth inhibition of DIPG cells – cell-based, MIPE5.0 library, qHTS (AID 1347068; cut-off not given, nearly all actives have IC50 up to about 30 µM); conditions: SU-DIPG-XXV viability
# [10] = viability loss with induced miR-34 in A549 – imaging, A549 dox-inducible miR-34, nuclei and caspase counts, primary screen (AID 1347080;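 active = compounds whose cell count with miR-34 switched on is under 0.7 times the count with it off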); conditions: A549 miR-34 inducible, Hoechst nuclei count, 48 h
# [11] = compounds altering HSF1 focus formation in cells – imaging, Selleck Cancer Library (AID 1347162; in the data active = plate-normalised HSF1 focus index below about 0.46); conditions: human cells, HSF1 nuclear foci imaging, at 10 µM; SSMD: measured here: HSF1 foci SSMD mean; cell count: measured here: cell number; plate-normalised HSF1 focus index: stronger effect = lower value
# [12] = drug combination growth inhibition, ovarian cancer – cell-based, oncology-focused library, rucaparib conditional, profiling panel (AID 1508598); conditions: patient-derived ovarian cancer cells, CellTiter-Glo viability, 144 h, stronger effect = lower value
# [13] = galactose survival enhancers in mitochondrial complex I cybrids – cell-based, galactose medium, ATP luminescence, primary screen (AID 1645843;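 active = z-score of at least 1.8 in each of two replicates, scored against plate mean and spread of sample wells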;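 also: positive z means more ATP and so rescue of galactose-driven cybrid death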); conditions: complex I mutant cybrid cells, 72 h, stronger effect = higher value
# [14] = system: Hepatitis C virus NS3 helicase; assay: blockers of NS3h binding to ssDNA – biochemical, fluorescence polarization, LOPAC1280 library, primary screen (AID 687035; in the data active = inhibition above about 37%); conditions: Purified HCV NS3 helicase, Cy5-dT15 ssDNA binding fluorescence polarization; stronger effect = higher value; concentration not given here
# [15] = compounds altering Cy5-DNA-NS3h complex signal – biochemical, LOPAC1280, artefact control for HCV NS3 helicase inhibitor project (AID 687037; call rule not given here); conditions: Cy5-DNA-NS3h complex fluorescence interference counterscreen
# [16] = chitosan synthesis blockers in C. neoformans – flow cytometry, Cibacron Brilliant Red staining (AID 1347148; call rule not given here;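 also: compound exposure lasted three days at 37 degrees C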); conditions: Cryptococcus neoformans chitosan, stronger effect = lower value; at 10 µM unless noted
# [17] = blockers of cellular phospholipid synthesis – cell-based, LOPAC library, screen 4, primary screen (AID 1347384; call rule not given here); conditions: animal cells, phospholipid biosynthesis inhibition screen; at 10 µM
# [18] = stronger effect = lower value, cell number ratio, induced over uninduced
# [19] = measured here: relative caspase fold change +Dox/-Dox
# [20] = measured here: total cells with miR-34 induction, stronger effect = lower value
# [21] = measured here: total cells without miR-34 induction
# [22] = at 0.000305 µM, OCI-C5x cells, with rucaparib 10 µM, 100% = cells with rucaparib alone
# [23] = at 0.000305 µM, OCI-C5x cells, without rucaparib
# [24] = at 0.000305 µM, OCI-P5x cells, with rucaparib 20 µM, 100% = cells with rucaparib alone
# [25] = at 0.000305 µM, OCI-P5x cells, without rucaparib
# [26] = at 0.00122 µM, OCI-C5x cells, with rucaparib 10 µM, 100% = cells with rucaparib alone
# [27] = at 0.00122 µM, OCI-C5x cells, without rucaparib
# [28] = at 0.00122 µM, OCI-P5x cells, with rucaparib 20 µM, 100% = cells with rucaparib alone
# [29] = at 0.00122 µM, OCI-P5x cells, without rucaparib
# [30] = at 0.00488 µM, OCI-C5x cells, with rucaparib 10 µM, 100% = cells with rucaparib alone
# [31] = at 0.00488 µM, OCI-C5x cells, without rucaparib
# [32] = at 0.00488 µM, OCI-P5x cells, with rucaparib 20 µM, 100% = cells with rucaparib alone
# [33] = at 0.00488 µM, OCI-P5x cells, without rucaparib
# [34] = at 0.0195 µM, OCI-C5x cells, with rucaparib 10 µM, 100% = cells with rucaparib alone
# [35] = at 0.0195 µM, OCI-C5x cells, without rucaparib
# [36] = at 0.0195 µM, OCI-P5x cells, with rucaparib 20 µM, 100% = cells with rucaparib alone
# [37] = at 0.0195 µM, OCI-P5x cells, without rucaparib
# [38] = at 0.0781 µM, OCI-C5x cells, with rucaparib 10 µM, 100% = cells with rucaparib alone
# [39] = at 0.0781 µM, OCI-C5x cells, without rucaparib
# [40] = at 0.0781 µM, OCI-P5x cells, with rucaparib 20 µM, 100% = cells with rucaparib alone
# [41] = at 0.0781 µM, OCI-P5x cells, without rucaparib
# [42] = at 0.313 µM, OCI-C5x cells, with rucaparib 10 µM, 100% = cells with rucaparib alone
# [43] = at 0.313 µM, OCI-C5x cells, without rucaparib
# [44] = at 0.313 µM, OCI-P5x cells, with rucaparib 20 µM, 100% = cells with rucaparib alone
# [45] = at 0.313 µM, OCI-P5x cells, without rucaparib
# [46] = at 1.25 µM, OCI-C5x cells, with rucaparib 10 µM, 100% = cells with rucaparib alone
# [47] = at 1.25 µM, OCI-C5x cells, without rucaparib
# [48] = at 1.25 µM, OCI-P5x cells, with rucaparib 20 µM, 100% = cells with rucaparib alone
# [49] = at 1.25 µM, OCI-P5x cells, without rucaparib
# [50] = at 5 µM, OCI-C5x cells, with rucaparib 10 µM, 100% = cells with rucaparib alone
# [51] = at 5 µM, OCI-C5x cells, without rucaparib
# [52] = at 5 µM, OCI-P5x cells, with rucaparib 20 µM, 100% = cells with rucaparib alone
# [53] = at 5 µM, OCI-P5x cells, without rucaparib
smiles,measurement,setting,value
C[C@@H](N)C1CCC(C(=O)Nc2ccncc2)CC1 (some centres not stated),parasite load remaining,[1],75.2% (inactive)
same,viability,[1],142%
same,remaining activity,[2],114% (inactive)
same,outcome,[3],inactive
same,outcome,[4],inactive
same,outcome,[5],inactive
same,outcome,[6],inactive
same,outcome,[7],inactive
same,outcome,[8],inactive
same,outcome,[9],inactive
same,fold change,[10]; [18],0.864 (inactive) and 0.892 (inactive)
same,fold change,[10]; [19],0.978 and 1.24
same,cell count,[10]; [20],4720 and 9420
same,cell count,[10]; [21],5470 and 10600
same,SSMD,[11],3.4
same,cell count,[11],7180
same,plate-normalised HSF1 focus index,[11],1.19 (inactive)
same,viability,[12]; [22],112% (inactive)
same,viability,[12]; [23],113% (inactive)
same,viability,[12]; [24],93.5% (active)
same,viability,[12]; [25],93.7% (active)
same,viability,[12]; [26],112% (inactive)
same,viability,[12]; [27],109% (inactive)
same,viability,[12]; [28],96.3% (active)
same,viability,[12]; [29],92.8% (active)
same,viability,[12]; [30],115% (inactive)
same,viability,[12]; [31],112% (inactive)
same,viability,[12]; [32],99.1% (active)
same,viability,[12]; [33],96.4% (active)
same,viability,[12]; [34],106% (inactive)
same,viability,[12]; [35],112% (inactive)
same,viability,[12]; [36],89.2% (active)
same,viability,[12]; [37],102% (inactive)
same,viability,[12]; [38],113% (inactive)
same,viability,[12]; [39],107% (inactive)
same,viability,[12]; [40],96.5% (active)
same,viability,[12]; [41],102% (inactive)
same,viability,[12]; [42],106% (inactive)
same,viability,[12]; [43],120% (inactive)
same,viability,[12]; [44],99.7% (active)
same,viability,[12]; [45],97.9% (active)
same,viability,[12]; [46],117% (inactive)
same,viability,[12]; [47],113% (inactive)
same,viability,[12]; [48],106% (inactive)
same,viability,[12]; [49],102% (inactive)
same,viability,[12]; [50],110% (inactive)
same,viability,[12]; [51],107% (inactive)
same,viability,[12]; [52],94.4% (active)
same,viability,[12]; [53],99.6% (active)
same,z-score,[13],-0.445 (inactive)
Cc1ccc(S(=O)(=O)/C=C/C#N)cc1,parasite load remaining,[1],28.8% (inactive)
same,viability,[1],155%
same,inhibition,[14],0% (inactive)
same,fluorescence ratio (interference),[15],1 (inactive)
same,remaining activity,[2],118% (inactive)
same,fold change,[10]; [18],1.22 (inactive) and 0.866 (inactive) and 0.568 (active)
same,fold change,[10]; [19],0.97 and 2.14 and 4.02
same,cell count,[10]; [20],1120 and 1020 and 904
same,cell count,[10]; [21],923 and 1180 and 1590
same,fold fluorescence,[16],8.49 [at 241.3 µM] (inactive)
same,SSMD,[11],-10.4
same,cell count,[11],6840
same,plate-normalised HSF1 focus index,[11],0.628 (inactive)
same,outcome,[17],inactive
same,viability,[12]; [22],105% (inactive)
same,viability,[12]; [23],97.6% (active)
same,viability,[12]; [24],97.8% (active)
same,viability,[12]; [25],102% (inactive)
same,viability,[12]; [26],116% (inactive)
same,viability,[12]; [27],111% (inactive)
same,viability,[12]; [28],98.6% (active)
same,viability,[12]; [29],106% (inactive)
same,viability,[12]; [30],116% (inactive)
same,viability,[12]; [31],123% (inactive)
same,viability,[12]; [32],94.4% (active)
same,viability,[12]; [33],105% (inactive)
same,viability,[12]; [34],115% (inactive)
same,viability,[12]; [35],117% (inactive)
same,viability,[12]; [36],95.6% (active)
same,viability,[12]; [37],106% (inactive)
same,viability,[12]; [38],115% (inactive)
same,viability,[12]; [39],109% (inactive)
same,viability,[12]; [40],86.5% (active)
same,viability,[12]; [41],102% (inactive)
same,viability,[12]; [42],115% (inactive)
same,viability,[12]; [43],116% (inactive)
same,viability,[12]; [44],90.2% (active)
same,viability,[12]; [45],94.8% (active)
same,viability,[12]; [46],122% (inactive)
same,viability,[12]; [47],112% (inactive)
same,viability,[12]; [48],83.8% (active)
same,viability,[12]; [49],81.1% (active)
same,viability,[12]; [50],3.86% (active)
same,viability,[12]; [51],4.91% (active)
same,viability,[12]; [52],26.6% (active)
same,viability,[12]; [53],2.37% (active)
same,z-score,[13],-1.38 (inactive) and -1.04 (inactive)
